In PubChem BioAssay (NCATS):
“And” between values parts separate entries of the source, which are not always exact repeats. Equal values may be shown once. Results filed as inconclusive are left out. Some structures have more than one record in an assay (separate samples or runs), and their calls can disagree. The source made the active and inactive calls. Unless noted, calls come from the whole dose curve; as a rule, active = well fitted curve in the direction sought with a large enough effect; inconclusive = small, poorly fitted or top-dose-only effect, or another doubt; inactive = no such curve, though single readings can be large; an effect the other way counts as inactive or inconclusive.

Key:
[1] = Cell Viability - Hek293 (AID 427;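 active = compounds whose dose-response curve shows a full or clear partial loss of cell viability, called from curve shape rather than a numeric limit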;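 note: potency is the fitted concentration of half-maximal effect; cells exposed to compound for 40 hours at 37 °C before reading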); conditions: qHTS
Outline: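 Luminescent ATP read-out (CellTiter-Glo, 20 min RT) after 40 hr compound exposure at 37 °C in complete medium. Signal normalized to DMSO (basal) and 100 uM tamoxifen (100% inhibition); concentration-response fitted with the standard Hill equation to give AC50.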

[2] = Cell Viability - HepG2 (AID 433; calls by dose curve;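 note: potency is the fitted concentration of half-maximal effect; potency for ATP loss meaning cytotoxicity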); conditions: qHTS
Outline: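 HepG2 cells, 1500 per well, treated 40 hr at 37 °C in complete medium; viability from intracellular ATP by CellTiter-Glo luminescence. Normalized to DMSO and 100 uM tamoxifen; AC50 from Hill fit of qHTS concentration-response.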

[3] = Cell Viability - N2a (AID 540); conditions: N2a mouse neuroblastoma cell viability; activity change, negative = cytotoxicity: at 92.2 µM (top of the series); note: nearly all actives have a fitted effect of over 45% in size; note: potency is the fitted concentration of half-maximal effect;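 for activity change, negative = cytotoxicity: plate controls were DMSO alone for no effect and tamoxifen control for full effect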
Outline: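 Luminescent ATP signal (CellTiter-Glo, 20 min at room temperature) served as the viability read-out after N2a cells were treated with compounds for 40 hours at 37 °C. Concentration-response data were fitted to the Hill equation for AC50.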

[4] = Cell Viability - NIH 3T3 (AID 541); conditions: NIH 3T3 cell viability, qHTS; activity change, negative = cytotoxicity: at 92.2 µM (top of the series); note: nearly all actives have a fitted effect of over 25% in size; note: potency is the fitted concentration of half-maximal effect;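 for activity change, negative = cytotoxicity: plate controls were DMSO alone for no effect and tamoxifen positive control for full effect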
Outline: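 Luminescent ATP signal (CellTiter-Glo) served as the viability read-out after NIH 3T3 cells were exposed to compounds over a concentration range for 40 hr at 37 °C. Hill-equation modelling of concentration-response data gave AC50.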

[5] = Cellular Toxicity (caspase-3) MRC-5 (AID 659); conditions: MRC-5 cells, luminescence, normalized: DMSO 0%, 10 µM staurosporine 100%; series mostly up to 91.7 µM
Outline: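 MRC-5 human normal lung fibroblasts, 1500 cells/well, treated 16 h at 37 °C in complete medium. Caspase 3/7 measured by Caspase-Glo luminescence after 1 h at room temperature. Normalized to DMSO and 10 uM staurosporine; AC50 from Hill fit.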

[6] = Cellular Toxicity (caspase-3) SK-N-SH (AID 661); conditions: SK-N-SH caspase-3 activation, qHTS, DMSO as zero, staurosporine as full; series mostly up to 91.7 µM
Outline: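 Human neuroblastoma SK-N-SH, 1500 cells/well, 5 hr pre-incubation, then compound 16 hr, 37 °C. Caspase-Glo 3/7 reagent, 1 hr RT, luminescence. Norm. to DMSO/10 uM staurosporine; Hill-fit AC50.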

[7] = MultiTox-Fluor Cytotoxicity Assay - LYMP1-001 - Live Cells (AID 947); conditions: LYMP1-001 lymphoblastoid cells, live-cell protease fluorescence viability; series mostly up to 92.2 µM; note: potency is the fitted concentration of half-maximal effect;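 for activity change, negative = cytotoxicity: 0% = DMSO only and full inhibition = tetraoctylammonium bromide control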
[8] = Cell Viability - LYMP2-007 (AID 979); conditions: LYMP2-007 lymphoblastoid cell viability; series mostly up to 92.2 µM;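 note: potency is the fitted concentration of half-maximal effect; cells exposed to compound for 24 h before reading; nearly all actives have a fitted effect of over 60% in size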
Outline: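 Luminescent ATP signal (CellTiter-Glo) serves as the viability read-out after 24 hr compound treatment of lymphoblastoid cells in complete medium at 37 C. Concentration-response data were fitted to the Hill equation to give AC50 values.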

[9] = Cell Viability - LYMP2-012 (AID 982); conditions: LYMP2-012 lymphoblastoid cell viability qHTS; series mostly up to 92.2 µM;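 note: cellular ATP by luciferase luminescence where a drop means cytotoxicity; cells exposed to compound for one day before reading; nearly all actives have a fitted effect of over 55% in size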; note: potency is the fitted concentration of half-maximal effect;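 for activity change, negative = cytotoxicity: 0% = DMSO only and full loss = 92 µM tetraoctylammonium bromide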
[10] = Cell Viability - LYMP2-020 (AID 986); conditions: series mostly up to 92.2 µM; note: nearly all actives have a fitted effect of over 55% in size; note: potency is the fitted concentration of half-maximal effect
Outline: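 Luminescent ATP signal (CellTiter-Glo, 30 min at room temperature) is the read-out after 24 h compound treatment of lymphoblastoid cells at 37 C. AC50 values come from Hill-equation fits across concentrations.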

[11] = target: Voltage-gated inwardly rectifying potassium channel KCNH2 (Homo sapiens) (UniProt Q12809); test: qHTS Assay for Small Molecule Inhibitors of the Human hERG Channel Activity (AID 588834); conditions: U2OS BacMam hERG, FluxOR thallium flux fluorescence; series mostly up to 92.2 µM;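 note: lower thallium flux fluorescence means stronger hERG block; nearly all actives have a fitted effect of over 50% in size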; note: potency is the fitted concentration of half-maximal effect
Sequence of Voltage-gated inwardly rectifying potassium channel KCNH2 (Homo sapiens) (Q12809 whole entry, looked up): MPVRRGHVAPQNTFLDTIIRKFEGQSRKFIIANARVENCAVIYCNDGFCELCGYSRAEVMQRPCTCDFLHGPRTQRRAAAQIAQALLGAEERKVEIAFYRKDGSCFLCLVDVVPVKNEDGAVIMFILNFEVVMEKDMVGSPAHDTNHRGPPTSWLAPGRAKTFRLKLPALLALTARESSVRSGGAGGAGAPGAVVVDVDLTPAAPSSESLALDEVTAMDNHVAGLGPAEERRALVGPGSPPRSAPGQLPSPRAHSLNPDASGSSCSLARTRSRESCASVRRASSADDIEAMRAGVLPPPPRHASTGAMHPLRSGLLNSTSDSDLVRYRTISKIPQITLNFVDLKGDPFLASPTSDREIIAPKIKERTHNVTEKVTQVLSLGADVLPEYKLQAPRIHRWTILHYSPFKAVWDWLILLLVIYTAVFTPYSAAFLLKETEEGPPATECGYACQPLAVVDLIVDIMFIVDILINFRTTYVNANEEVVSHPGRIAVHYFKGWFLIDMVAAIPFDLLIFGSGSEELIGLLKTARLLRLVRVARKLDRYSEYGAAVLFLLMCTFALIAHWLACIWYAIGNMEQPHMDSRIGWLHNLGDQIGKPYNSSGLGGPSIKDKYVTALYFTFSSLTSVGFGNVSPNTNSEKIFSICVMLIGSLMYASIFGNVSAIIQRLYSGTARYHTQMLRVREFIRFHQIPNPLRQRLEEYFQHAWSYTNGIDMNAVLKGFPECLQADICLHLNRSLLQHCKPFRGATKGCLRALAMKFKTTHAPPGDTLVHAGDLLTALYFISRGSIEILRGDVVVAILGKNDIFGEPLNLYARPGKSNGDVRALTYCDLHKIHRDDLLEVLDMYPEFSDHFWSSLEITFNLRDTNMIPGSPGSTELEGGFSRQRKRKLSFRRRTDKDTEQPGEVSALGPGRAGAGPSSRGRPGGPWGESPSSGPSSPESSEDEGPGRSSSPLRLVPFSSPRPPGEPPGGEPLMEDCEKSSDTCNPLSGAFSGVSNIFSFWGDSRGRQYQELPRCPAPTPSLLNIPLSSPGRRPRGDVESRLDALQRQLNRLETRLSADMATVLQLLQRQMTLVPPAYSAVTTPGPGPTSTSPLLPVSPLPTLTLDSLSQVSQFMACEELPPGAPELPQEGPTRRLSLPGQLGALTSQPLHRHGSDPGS
Outline: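 U2OS cells BacMam-transduced with hERG, 2000 cells/well, compound ~10 min at 37 °C before stimulation buffer. FluxOR thallium flux fluorescence read kinetically on FDSS; decrease indicates block; AC50 from Hill fits.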

[12] = target: Tumor necrosis factor (Homo sapiens) (UniProt P01375); test: qHTS assay to identify small molecules that stimulate Tumor Necrosis Factor-alpha (TNF-alpha) secretion (AID 651757; active = well fitted curve in the direction sought with a large enough effect in the signal ratio; the % refers to the signal ratio; note: 0% is about no effect); conditions: Human cells, HTRF 665/615 ratio; series mostly up to 92.2 µM
Sequence of Tumor necrosis factor (Homo sapiens) (P01375 whole entry, looked up): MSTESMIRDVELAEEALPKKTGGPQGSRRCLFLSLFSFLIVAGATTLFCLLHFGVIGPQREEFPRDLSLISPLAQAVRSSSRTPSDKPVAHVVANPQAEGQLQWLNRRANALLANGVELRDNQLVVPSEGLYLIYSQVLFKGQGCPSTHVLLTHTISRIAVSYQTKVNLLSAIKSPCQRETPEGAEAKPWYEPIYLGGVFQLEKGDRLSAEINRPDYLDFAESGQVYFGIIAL
Outline: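 Read-out is HTRF, a TR-FRET sandwich of cryptate- and XL665-labeled anti-TNF-alpha antibodies detecting cytokine secreted by THP-1 cells. Cells had been incubated with test compounds at 37 C for 17 hrs beforehand.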

[13] = qHTS assay for small molecule agonists of the antioxidant response element (ARE) signaling pathway measured by Nrf2-dependant transcriptional activity (AID 720636; active = well fitted curve in the direction sought with a large enough effect in the repeat runs; an effect the other way counts as inactive or inconclusive; note: potency is the fitted concentration of half-maximal effect;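 for activation: HepG2 cells with an ARE-driven luciferase reporter; % of control where 0% means no effect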); conditions: ARE-luc HepG2, Nrf2 luciferase reporter, 16 h; series mostly up to 92.4 µM
Outline: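 Attachment 6 hr at 37 C, then compound versus DMSO vehicle for 16 hr in ARE-luc HepG2 cells (1% dialyzed FBS); luminescence recorded 30 min after ONE-Glo addition at room temperature.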

[14] = qHTS assay for cell viability of the p53RE-bla HCT-116 cell line (AID 743292); conditions: p53RE-bla HCT-116 viability, ATP luminescence, 16 h; series mostly up to 95 µM; note: nearly all actives have a fitted effect of over 55% in size; note: potency is the fitted concentration of half-maximal effect; for activity change, negative = cytotoxicity: % is set by controls: 0 for no effect and ±100 for the full control effect
Outline: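 Compound-exposed HCT-116 (p53RE-bla) cells, 4,000 per well, were kept 16 h at 37 C following a 5 h preincubation. Cell number was estimated from total ATP by CellTiter-Glo luminescence read after 30 min at room temperature.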

[15] = Cellular Toxicity (caspase-3) HepG2 (AID 654); conditions: HepG2 caspase-3 activation, luminescence, 0% = DMSO only, 100% = tamoxifen; series mostly up to 92.2 µM;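 note: cells exposed to compound for 16 hours before reading; 0% = DMSO alone and 100% = caspase signal from 100 µM tamoxifen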
Outline: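 Cells plated 5 hr at 37 °C, compound added, incubated 16 hr at 37 °C. Caspase-Glo 3/7 reagent followed, 20 min at room temperature, then luminescence read. Activation scored as signal increase; AC50 from Hill fit.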

[16] = Cell Viability - LYMP2-013 (AID 970); conditions: LYMP2-013 lymphoblastoid cells viability; series mostly up to 92.2 µM; note: nearly all actives have a fitted effect of over 55% in size; note: potency is the fitted concentration of half-maximal effect
Outline: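 qHTS; 2500 lymphoblastoid cells/well; 5 hr 37 C settle; cpd 24 hr 37 C; CellTiter-Glo, 30 min RT; luminescence. AC50 = Hill fit.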

[17] = Cell Viability - LYMP2-015 (AID 971); conditions: LYMP2-015 lymphoblastoid cell viability; series mostly up to 92.2 µM; note: nearly all actives have a fitted effect of over 55% in size; note: potency is the fitted concentration of half-maximal effect
Outline: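 Luminescent ATP read-out (CellTiter-Glo) served as the viability measure after lymphoblastoid cells were exposed to compounds for 24 hours at 37 C. Concentration-response data were fitted with the Hill equation to give AC50.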

[18] = Cell Viability - LYMP2-021 (AID 974); conditions: LYMP2-021 lymphoblastoid cells viability; series mostly up to 92.2 µM; note: potency is the fitted concentration of half-maximal effect; for activity change, negative = cytotoxicity: % is set by controls: 0 for no effect and ±100 for the full control effect
Outline: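 Plate 2500 lymphoblastoid cells per well and incubate 5 hr at 37 C. Add compounds over a concentration range and incubate 24 hr at 37 C. Add CellTiter-Glo, wait 30 min at room temperature, read luminescence.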

[19] = Cell Viability - LYMP2-025 (AID 976); conditions: LYMP2-025 lymphoblastoid cell viability; series mostly up to 92.2 µM; note: potency is the fitted concentration of half-maximal effect;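 for activity change, negative = cytotoxicity: plate controls were DMSO only for no effect and tetraoctylammonium bromide control for full effect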
Outline: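 Seed 2500 LYMP2-025 cells/well; 5 hr at 37 C; add compound; 24 hr at 37 C; add CellTiter-Glo; 30 min RT; read luminescence. AC50 from Hill-modelled concentration-response.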

O=C1C2(Cl)C3(Cl)C4(Cl)C(Cl)(Cl)C5(Cl)C3(Cl)C1(Cl)C5(Cl)C24Cl (stereo not drawn)
active: Potency [1] 30.2 µM and 47.2 µM | Potency [2] 31.3 µM and 59.3 µM | Potency [3] 31.6 µM and 39.8 µM | activity change, negative = cytotoxicity [4] -136% and -122% | Potency [7] 39.8 µM and 50.1 µM | Potency [8] 39.8 µM and 50.1 µM | Potency [11] 17.8 µM and 28.2 µM
70.8 µM (active) and inactive: Potency [14]
inactive: outcome [5] | outcome [6] | Potency [9] | Potency [10] | Potency [12] | Potency [13]

CN(C)c1ccc(N=O)cc1
inactive: outcome [15] | outcome [5] | outcome [6] | Potency [11] | Potency [14]
active: Potency [1] 47.4 µM | Potency [3] 31.6 µM | Potency [4] 12600 nM | Potency [7] 10 µM | Potency [16] 1580 nM | Potency [17] 1000 nM | Potency [18] 794 nM | Potency [19] 2510 nM | Potency [8] 794 nM | Potency [9] 631 nM | Potency [10] 1260 nM | Potency [13] 26600 nM

Oc1c(Br)c(Br)c(Br)c(Br)c1Br
inactive: Potency [2] > 92 µM | Potency [4] | outcome [15] | outcome [5] | outcome [6] | Potency [7] | Potency [16] | Potency [17] | Potency [18] | Potency [19] | Potency [9] | Potency [10] | Potency [11] | Potency [12] | Potency [13] | Potency [14]
active: activity change, negative = cytotoxicity [3] -118%
